Sampled rows, rich in hits. Any-hit rate of the full collection: about 3.8%.
NALP1 yeast inh: inhibitors of NALP1 inflammasome in yeast; S. cerevisiae NALP1/ASC/caspase-1 growth, X-gal OD620, 72 h; inhibition, % at 10 µM; hit rate 0.61% among 280,000; in the data active means inhibition mostly above about 24%, no sharp cut-off; inactive means mostly below about 32%
HSF1 inhib: HSF1 inhibition. activity change, negative = inhibition, % at 7.5 µM (by protocol). hit rate 0.77% among 300,000. NIH3T3-HGL HSE-luciferase, MG132-induced, luminescence 8 h; active compounds read low;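 active means more than half of replicate wells show activity change below -50%, luminescence cut by over half; inconclusive means some wells, but at most half, below -50%; inactive means no replicate well below -50%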;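 further: luciferase reports HSF-1 transcriptional activity via heat shock element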
Hsp70 activator: transcriptional activators of Hsp70; HeLa Hsp70 promoter luciferase reporter, luminescence; scaled: vehicle 0, proteasome-inhibitor control 100%; activation, % at 10 µM; hit rate 0.04% among 200,000;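 active means activation above the mean across all tested compounds plus 3 SD, cutoff set per campaign, cut at about 5.5% in these data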
HSF-1 act: increases HSF-1 driven luciferase reporter signal; activation, % at 9 µM; NIH3T3-HGL HSF-1 luciferase reporter, MG132, 8 h; 100% = twice DMSO control signal; hit rate 1.7% among 300,000; AID 504408;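 active means mean replicate activation of at least 50% with a set share of replicates each reaching 50%; inconclusive means only one of those two conditions met; inactive means mean below 50% and too few replicates reaching it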
HSP90 inh: blocks HSP90-mediated luciferase refolding in reticulocyte lysate; Rabbit reticulocyte lysate, luciferase refolding luminescence, 3 h; inhibition, % at 5.6 µM; hit rate 0.91% among 290,000;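 active means inhibition above the screen-wide mean plus 3 SD, computed separately per campaign, cut at about 16% in these data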;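 further: inhibitors lower the luminescence because luciferase stays unfolded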
p-CIP stab down: compounds decreasing mouse p/CIP protein stability; Q05BA5; AID 1984; decrease of EGFP signal, % at 10 µM; hit rate 0.01% among 290,000; F442A p/CIP-EGFP cells, EGFP fluorescence, 16 h;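 active means EGFP signal decrease of at least 30% at 10 µM or well 3 SD below plate mean, unless failing retest; inactive means the rest, including hits failing retest or dose response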
A number is an active result; - = inactive; ? = inconclusive; . = not tested or not shown.

SMILES	NALP1 yeast inh	HSF1 inhib	Hsp70 activator	HSF-1 act	HSP90 inh	p-CIP stab down
COc1ccc2cc(C(=O)/C=C/c3cc(OC)c(O)c(OC)c3)ccc2c1	-	-	.	?	-	-
Cc1ccc(Cn2c(CN(C)Cc3ccccc3)nc3c2c(=O)n(C)c(=O)n3C)cc1	-	-	-	-	-	-
CCc1nnc(NC(=O)CSc2nnc(-c3cccnc3)n2CC)s1	39.5	-	-	-	-	-
CCCc1ccc2oc(C(=O)N(C)Cc3nccs3)c(C)c2c1	-	-	.	67	-	-
Cc1ccc(S(=O)(=O)N(Cc2ccc([N+](=O)[O-])cc2)C(=O)N2CCN(C)CC2)cc1	.	-	.	-	.	.
Cc1nnc(C)c2c(C)n(-c3ccc4ncccc4c3)c(C)c12	25.4	-	-	-	-	-
CC1(C)NC(=O)N(CCSc2ccc(Cl)cc2)C1=O	30	-	-	-	-	-
C1=C(c2ccccc2)CCN(c2nc3ccccc3n3cnnc23)C1	41	-	-	-	-	-
COc1cc(/C=C/C(=O)c2ccc3c(c2)OCCO3)cc(Br)c1OCC(=O)N(C)C	-	-	.	243	-	-
CCCc1ccc(-c2ccc(-c3noc(-c4ccncc4)n3)cc2)nc1	-	-	.	-	-	-
O=C(O)c1ccc(/C=N/Nc2ccc(C(F)(F)F)cn2)cc1	-	-	-	52	-	-
C[C@H]1Oc2ccccc2C(=O)C1C(=O)c1ccccc1 (some centres not stated)	.	-	.	-	.	.
Cc1oc2cc(O)ccc2c(=O)c1Oc1ccc(F)cc1	-	-	.	-	-	-
O=S(=O)(NCc1ccccn1)c1ccc2ccccc2c1	-	-	.	72	-	-
CCC(=NCc1ccc(Cl)c(Cl)c1)c1nc(-c2ccco2)oc1O	-	-	-	72	-	-
COc1cccc(N2CCN(C(=O)c3ccc4nc(N5CCCCC5)sc4c3)CC2)c1	-	-	-	-	59	-
COc1ccc(C(=O)NCCCn2cccn2)cc1OC1CCN(C(C)=O)CC1	-	-	.	-	-	-
COc1ccc2cc3cc(C(=O)NCCN4CCc5ccccc5C4)sc3nc2c1	-	-	-	74	-	-
CCOc1ccc(S(=O)(=O)N(CC)CC(=O)NCc2ccco2)cc1C	-	-	.	-	-	-
COC(=O)C1=C(C)Nc2c(c(=O)n(C)c(=O)n2C)C1c1cccnc1 (configuration not stated)	-	-	-	-	-	-
O=C(Cc1cccs1)Nc1nc2ccccc2s1	-	-	-	65.5	-	-
Cc1cc(SCC(=O)Nc2ncc(Cl)cc2Cl)nc2ccccc12	-	-	-	54	-	-
CC(C)c1nnc(NC(=O)CCS(=O)(=O)c2nc(-c3cccs3)cc(C(F)(F)F)n2)s1	-	-	-	195	-	-
CCOC(=O)c1c(C)n(CCOc2ccccc2)c2ccc(O)cc12	-	-	.	69	-	-
COc1ccc(S(=O)(=O)N2CCc3cc(OC)c(OC)cc3C2)cc1	.	-	.	-	-	-
SMILES	NALP1 yeast inh	HSF1 inhib	Hsp70 activator	HSF-1 act	HSP90 inh	p-CIP stab down
CC(/C=N\NC(=O)c1cc(C)oc1C)=C\c1ccccc1	-	-52	-	-	-	-
CC(C)=CC(=O)Nc1nnc(-c2ccccc2C)s1	-	-	-	-	-	-
CC(C)c1ccc2oc(=O)cc(CN3CCCCC3)c2c1	-	-54	.	-	-	-
COC(=O)c1ccccc1NC(=O)CSc1nnc(C(CO)NC(=O)c2ccccc2)n1C (configuration not stated)	-	-71	-	-	-	-
COc1ccc(-c2[nH]c(-c3ccc(C(=O)O)cc3)nc2-c2ccccc2)cc1	-	-	-	-	-	-
CC1=NN(c2ccccc2)C(=O)/C1=C/c1cccs1	-	-	-	-	-	-
N#C/C(=C/c1cccc(C(F)(F)F)c1)c1nc(CCN2C(=O)c3ccccc3C2=O)cs1	-	-59	-	-	-	-
Cn1c(-c2ccccc2)cnc1SCC(=O)N1CCCc2ccccc21	-	-	-	67	-	-
CC(=O)N(c1nnc(-c2cccc(C)c2)s1)C1CCCC1	-	-	.	-	-	-
c1ccc(N2CCN(Cc3nc4ccccc4[nH]3)CC2)nc1	-	-	.	-	-	-
Cc1nc2sc3c(NCc4ccco4)ncnc3c2c2c1COC(C)(C)C2	-	-89	-	-	-	-
CCOC(=O)[C@@H]1[C@H]2COc3ccccc3[C@H]2N2C(=O)N(c3ccc(OC)cc3)C(=O)[C@]12C	-	-	.	-	-	-
COc1ccc(S(=O)(=O)NC(C)C(=O)NCC2CCCO2)cc1OC (configuration not stated)	-	-	.	-	-	-
COc1ccc(C(=O)n2nc(C)cc2Nc2ccccc2)cc1	-	-	-	52	-	-
O=c1[nH]c(-c2ccccc2)nn1-c1ccc(Br)cc1Br	-	-	.	-	-	-
NC(=S)c1cnn2c(-c3cccc(C(F)(F)F)c3)ccnc12	-	-	.	-	-	-
COc1cc(C=O)ccc1OC(=O)c1ccc(C(C)C)cc1	-	-91	-	-	-	-
COC(=O)c1ccc(CNC(=O)C(NC(=O)c2ccco2)C(C)C)cc1 (configuration not stated)	-	-58	.	-	-	-
O=C(N/C(=C/c1cccnc1)C(=O)N1CCCCCC1)c1cccc(Br)c1	-	-	.	-	-	-
CCOc1ccc(S(=O)(=O)NCc2ccccn2)cc1	42	-	-	-	-	-
Cc1ccc(OCC(=O)NCCNC(=O)c2cccnc2)cc1C	-	-	.	-	-	-
N/C(=N\OC(=O)CSc1ccccc1)c1ccncc1	-	-	.	-	-	-
Cc1ccc(S(=O)(=O)Nc2nc3ccccc3nc2NCc2ccco2)cc1	-	-	-	67.6	-	-
CN(C)S(=O)(=O)c1ccc(Cl)c(C(=O)NC2CCCCCCC2)c1	-	-	.	-	-	-
CCc1nc(SCC(=O)Nc2nc3c(s2)CCCC3)c2ccccc2n1	-	-	-	-	-	-
CCOc1ccc(-c2nnc(-c3ccncc3)o2)cc1	-	-	-	51.9	-	-
O=C(Nc1nnc(SCCN2CCOCC2)s1)C1CC(=O)N(c2ccccc2)C1 (configuration not stated)	-	-	.	-	-	-
Cc1nc(-c2nnc(SCC(=O)Nc3cc(Cl)cc(Cl)c3)n2C)cs1	.	-	.	-	-	-
COc1cccc(-c2nc3sc4c(c3c(=O)[nH]2)CCCCC4)c1	-	-	-	53.1	-	-

Source: PubChem BioAssay
